Inconclusive results are not listed. Activity calls are given as the source filed them. Unless noted, the call rests on the fitted dose curve; in most records, active means well fitted curve in the direction sought with a large enough effect in the repeat runs; inconclusive means weak or mixed curves; inactive means no such curve, though single readings can be large; an effect the other way counts as inactive or inconclusive.
Legend:
[1] = qHTS assay to identify aromatase inhibitors - cell viability counter screen (AID 743084);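 further: cells stimulated with testosterone during compound exposure; nearly all actives have a fitted effect of over 55% in size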
[2] = biological target: Aryl hydrocarbon receptor (Homo sapiens) (UniProt P35869); assay: qHTS assay to identify small molecule that activate the aryl hydrocarbon receptor (AhR) signaling pathway (AID 743085);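 further: HG2L7.5c1 human HepG2 liver cells with stably integrated DRE-driven firefly reporter; series mostly up to about 70 µM; nearly all actives have a fitted effect of over 15% in size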
Chain of Aryl hydrocarbon receptor (Homo sapiens) (P35869 whole entry, looked up): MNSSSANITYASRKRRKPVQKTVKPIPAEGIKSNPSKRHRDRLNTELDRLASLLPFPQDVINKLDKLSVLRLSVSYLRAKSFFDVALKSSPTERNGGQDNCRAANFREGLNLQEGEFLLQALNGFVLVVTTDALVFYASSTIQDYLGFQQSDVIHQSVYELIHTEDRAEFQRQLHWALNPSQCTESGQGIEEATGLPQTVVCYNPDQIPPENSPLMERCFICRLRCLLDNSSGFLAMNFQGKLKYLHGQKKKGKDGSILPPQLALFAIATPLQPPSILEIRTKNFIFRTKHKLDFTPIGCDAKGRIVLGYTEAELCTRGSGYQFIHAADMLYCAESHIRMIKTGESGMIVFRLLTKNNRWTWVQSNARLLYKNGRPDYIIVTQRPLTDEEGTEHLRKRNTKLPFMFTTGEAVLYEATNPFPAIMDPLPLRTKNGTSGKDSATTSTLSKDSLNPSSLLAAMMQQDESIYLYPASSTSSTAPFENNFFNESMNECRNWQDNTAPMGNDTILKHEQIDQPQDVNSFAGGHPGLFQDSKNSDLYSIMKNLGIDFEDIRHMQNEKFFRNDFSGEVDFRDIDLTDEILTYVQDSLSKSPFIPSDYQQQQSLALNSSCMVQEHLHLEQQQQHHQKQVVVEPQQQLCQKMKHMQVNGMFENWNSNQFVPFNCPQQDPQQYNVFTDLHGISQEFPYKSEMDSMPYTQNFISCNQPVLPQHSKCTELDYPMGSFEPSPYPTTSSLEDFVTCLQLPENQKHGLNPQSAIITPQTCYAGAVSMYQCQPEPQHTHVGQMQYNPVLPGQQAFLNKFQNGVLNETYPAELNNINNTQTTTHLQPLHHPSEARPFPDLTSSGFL
In short: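 A multiplexed format paired cell viability (CellTiter-Fluor fluorescence) with AhR-dependent luciferase output (ONE-Glo luminescence) in the same wells of HepG2 DRE-luc cells after 24 h compound exposure at 37C.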

[3] = biological target: Peroxisome proliferator-activated receptor gamma (Homo sapiens) (UniProt P37231); assay: qHTS assay to identify small molecule agonists of the peroxisome proliferator-activated receptor gamma (PPARg) signaling pathway (AID 743094; active means well fitted activation curve with a large enough effect in the signal ratio in the repeat runs, not every such curve was filed as active; the % refers to the signal ratio)
Chain of Peroxisome proliferator-activated receptor gamma (Homo sapiens) (P37231 whole entry, looked up): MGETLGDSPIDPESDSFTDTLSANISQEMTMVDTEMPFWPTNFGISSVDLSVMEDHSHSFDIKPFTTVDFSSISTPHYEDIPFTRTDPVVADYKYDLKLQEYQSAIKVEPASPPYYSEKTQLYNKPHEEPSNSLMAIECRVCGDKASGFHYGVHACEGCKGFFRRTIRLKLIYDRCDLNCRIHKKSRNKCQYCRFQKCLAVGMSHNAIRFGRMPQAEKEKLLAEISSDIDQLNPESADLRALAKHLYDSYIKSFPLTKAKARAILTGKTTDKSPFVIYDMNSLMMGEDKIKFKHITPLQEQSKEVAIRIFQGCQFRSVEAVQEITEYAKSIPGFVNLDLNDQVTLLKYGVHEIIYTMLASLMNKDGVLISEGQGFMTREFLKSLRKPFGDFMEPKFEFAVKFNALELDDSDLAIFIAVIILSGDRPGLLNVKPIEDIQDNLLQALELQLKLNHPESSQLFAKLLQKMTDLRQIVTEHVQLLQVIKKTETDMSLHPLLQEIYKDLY
In short: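 Cells from the PPARg UAS-bla HEK293H line are plated and incubated 5 h at 37C. Compounds in DMSO are pinned in and left 17 h at 37C. LiveBLAzer B/G substrate is then added for 1 h at room temperature before fluorescence is measured.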

[4] = qHTS assay for small molecule agonists of the antioxidant response element (ARE) signaling pathway (AID 743202; active means well fitted activation curve with a large enough effect in the signal ratio in the repeat runs, not every such curve was filed as active; the % refers to the signal ratio)
In short: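 After 16 hours of compound treatment at 37 C, HepG2 cells with a stably integrated ARE-driven beta-lactamase reporter were loaded 2 hours at room temperature with LiveBLAzer B/G FRET substrate and fluorescence intensity measured.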

[5] = qHTS assay for small molecule agonists of the antioxidant response element (ARE) signaling pathway - cell viability counter screen (AID 743203; calls by dose curve; further: nearly all actives have a fitted effect of over 55% in size)
In short: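 Cytotoxicity was tested in parallel with the ARE reporter screen. ARE-bla HepG2 cells were exposed to compounds for 16 hrs, and viability was taken from CellTiter-Glo luminescence.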

[6] = qHTS assay for small molecule activators of the heat shock response signaling pathway - cell viability counter screen (AID 743209); further: nearly all actives have a fitted effect of over 50% in size
In short: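 Cytotoxicity counter screen run in parallel with the HSE beta-lactamase reporter, using the same wells. HeLa HSE-bla cells received compound for 5 h at 37 C; ATP-based CellTiter-Glo luminescence was measured after 30 min at room temperature.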

[7] = qHTS assay for small molecule activators of the heat shock response signaling pathway (AID 743210; active means well fitted activation curve with a large enough effect in the signal ratio in the repeat runs, with a control signal flat, not every such curve was filed as active; the % refers to the signal ratio; further: series mostly up to about 63 µM)
In short: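 Compound exposure lasted 5 h at 37 C in HeLa cells carrying a heat-shock-element-driven beta-lactamase reporter. Read-out: fluorescence intensity after 2.5 h room-temperature loading with LiveBLAzer B/G FRET substrate.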

[8] = qHTS assay to identify small molecule agonists of the peroxisome proliferator-activated receptor delta (PPARd) signaling pathway - cell viability counter screen (AID 743211); further: nearly all actives have a fitted effect of over 55% in size
In short: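 Tox21 library compounds, delivered in DMSO, were incubated 17 h with PPARd-bla HEK293H cells; cytotoxicity was taken from CellTiter-Glo luminescence read 30 min after reagent addition.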

[9] = biological target: Peroxisome proliferator-activated receptor delta (Homo sapiens) (UniProt Q03181); assay: qHTS assay to identify small molecule agonists of the peroxisome proliferator-activated receptor delta (PPARd) signaling pathway (AID 743212; calls by dose curve)
Chain of Peroxisome proliferator-activated receptor delta (Homo sapiens) (Q03181 whole entry, looked up): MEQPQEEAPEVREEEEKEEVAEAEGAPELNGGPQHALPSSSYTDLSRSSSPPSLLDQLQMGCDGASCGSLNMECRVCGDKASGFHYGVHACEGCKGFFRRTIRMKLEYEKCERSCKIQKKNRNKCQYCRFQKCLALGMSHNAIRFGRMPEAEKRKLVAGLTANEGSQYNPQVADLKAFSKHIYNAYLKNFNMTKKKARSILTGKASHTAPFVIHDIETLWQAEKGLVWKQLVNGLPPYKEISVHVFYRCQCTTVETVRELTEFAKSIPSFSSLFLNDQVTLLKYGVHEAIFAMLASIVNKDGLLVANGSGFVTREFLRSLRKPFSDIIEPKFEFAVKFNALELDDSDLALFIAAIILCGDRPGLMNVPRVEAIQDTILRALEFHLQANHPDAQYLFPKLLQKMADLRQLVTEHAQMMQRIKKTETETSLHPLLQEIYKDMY
In short: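 Beta-lactamase reporter readout: a ratiometric FRET signal from the LiveBLAzer substrate after 2 h at room temperature. Compound exposure at 37 °C in PPARδ-bla HEK293H cells driven by an upstream activator sequence.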

[10] = qHTS assay to identify small molecule antagonists of the peroxisome proliferator-activated receptor delta (PPARd) signaling pathway - cell viability counter screen (AID 743213); further: nearly all actives have a fitted effect of over 50% in size
In short: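 PPARd-bla HEK293H cells (3000/well) got compound plus 300 nM L165041 agonist for 17 h at 37 C. Viability in the same wells came from CellTiter-Glo luminescence after 30 min at room temperature.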

[11] = biological target: Peroxisome proliferator-activated receptor delta (Homo sapiens) (UniProt Q03181); assay: qHTS assay to identify small molecule antagonists of the peroxisome proliferator-activated receptor delta (PPARd) signaling pathway (AID 743215; active means well fitted inhibition curve with a large enough effect in the signal ratio in the repeat runs, not every such curve was filed as active; the % refers to the signal ratio;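 further: cells stimulated with agonist L165041 at 300 nM final during compound exposure; series mostly up to about 62 µM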)
In short: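 Cells: HEK293H with a UAS-driven beta-lactamase reporter responsive to PPARd. Compounds were co-added with L165041 (300 nM, final) and incubated 17 h at 37 C before a 2 h room-temperature FRET substrate step and fluorescence reading.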

[12] = biological target: Bile acid receptor (Homo sapiens) (UniProt Q96RI1); assay: qHTS assay to identify small molecule antagonists of the farnesoid-X-receptor (FXR) signaling pathway (AID 743217; active means well fitted inhibition curve with a large enough effect in the signal ratio in the repeat runs, not every such curve was filed as active; the % refers to the signal ratio)
Chain of Bile acid receptor (Homo sapiens) (Q96RI1 whole entry, looked up): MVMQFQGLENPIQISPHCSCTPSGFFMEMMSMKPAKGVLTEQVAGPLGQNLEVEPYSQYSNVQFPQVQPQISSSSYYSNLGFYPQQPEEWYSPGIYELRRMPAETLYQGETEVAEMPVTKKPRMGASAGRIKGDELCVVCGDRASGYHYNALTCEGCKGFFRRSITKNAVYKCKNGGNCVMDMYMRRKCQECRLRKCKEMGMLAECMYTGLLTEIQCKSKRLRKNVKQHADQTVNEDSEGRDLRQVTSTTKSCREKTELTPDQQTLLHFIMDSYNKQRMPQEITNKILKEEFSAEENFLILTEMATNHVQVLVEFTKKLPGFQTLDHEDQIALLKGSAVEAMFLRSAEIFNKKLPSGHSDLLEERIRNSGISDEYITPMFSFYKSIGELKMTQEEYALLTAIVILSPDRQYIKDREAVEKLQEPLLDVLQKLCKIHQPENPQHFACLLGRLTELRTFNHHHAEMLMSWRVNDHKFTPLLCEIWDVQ
In short: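 Cells carrying a UAS-driven beta-lactamase reporter (GeneBLAzer FXR-UAS-bla HEK 293T) were plated and rested 5 h at 37 °C. Compounds in DMSO were added alongside chenodeoxycholic acid agonist at 50 uM final and left 16 h at 37 °C before FRET substrate readout.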

[13] = qHTS assay to identify small molecule agonists of the farnesoid-X-receptor (FXR) signaling pathway - cell viability counter screen (AID 743218); further: nearly all actives have a fitted effect of over 45% in size
In short: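 Cells were seeded, left 5 h at 37 C and 5% CO2, then dosed with compound in DMSO for 16 h. After the beta-lactamase FRET read, CellTiter-Glo was added and luminescence measured 30 min later.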

[14] = qHTS assay to identify small molecule antagonists of the farnesoid-X-receptor (FXR) signaling pathway - cell viability counter screen (AID 743221; active means well fitted cell-killing curve with a large enough effect in the repeat runs, not every such curve was filed as active; further: nearly all actives have a fitted effect of over 50% in size)
In short: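 Cytotoxicity is taken from ATP luminescence (CellTiter-Glo, 30 min, room temperature) in FXR-bla HEK 293T cells previously incubated 16 h at 37 C with compound and chenodeoxycholic acid at 50 uM final.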

[15] = biological target: Vitamin D3 receptor (Homo sapiens) (UniProt P11473); assay: qHTS assay to identify small molecule agonists of the vitamin D receptor (VDR) signaling pathway (AID 743222; calls by dose curve)
Chain of Vitamin D3 receptor (Homo sapiens) (P11473 whole entry, looked up): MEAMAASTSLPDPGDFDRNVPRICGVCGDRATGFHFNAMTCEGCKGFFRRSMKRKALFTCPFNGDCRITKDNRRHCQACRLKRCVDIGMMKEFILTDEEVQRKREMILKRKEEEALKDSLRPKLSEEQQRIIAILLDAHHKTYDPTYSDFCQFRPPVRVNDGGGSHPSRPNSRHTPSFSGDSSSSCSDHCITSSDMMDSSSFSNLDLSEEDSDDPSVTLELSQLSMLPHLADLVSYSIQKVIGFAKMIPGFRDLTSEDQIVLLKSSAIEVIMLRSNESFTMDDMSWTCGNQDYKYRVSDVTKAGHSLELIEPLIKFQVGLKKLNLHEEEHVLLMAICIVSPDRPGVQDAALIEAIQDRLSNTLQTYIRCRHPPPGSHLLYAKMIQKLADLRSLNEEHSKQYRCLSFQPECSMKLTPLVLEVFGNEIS
In short: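 Cells carrying a VDR-driven beta-lactamase reporter are seeded at 2,000 per well and rested 4 h. Compounds in DMSO are added for 16 h at 37C, and FRET substrate fluorescence is measured after 2 h at room temperature.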

[16] = qHTS assay to identify small molecule that activate the aryl hydrocarbon receptor (AhR) signaling pathway - cell viability counter screen (AID 743086);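 further: HepG2 liver cells carrying the AhR DRE luciferase reporter; series mostly up to about 70 µM; nearly all actives have a fitted effect of over 45% in size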
In short: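 Cytotoxicity counter screen: CellTiter-Fluor signal (30 min, 37 C) in 4000 HepG2 cells/well carrying the DRE-luciferase reporter, following 24 h compound exposure at 37 C.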

[17] = qHTS assay to identify small molecule antagonists of the peroxisome proliferator-activated receptor gamma (PPARg) signaling pathway - cell viability counter screen (AID 743194); further: nearly all actives have a fitted effect of over 55% in size
In short: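 Viability was measured as CellTiter-Glo luminescence in GeneBLAzer PPARg UAS-bla HEK293H cells. These cells had been exposed 17 h at 37 C to compounds together with rosiglitazone at 50 nM final, with the beta-lactamase readout taken in the same wells.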

[18] = biological target: Bile acid receptor (Homo sapiens) (UniProt Q96RI1); assay: qHTS assay to identify small molecule agonists of the farnesoid-X-receptor (FXR) signaling pathway (AID 743220; active means well fitted activation curve with a large enough effect in the signal ratio in the repeat runs, not every such curve was filed as active; the % refers to the signal ratio)
In short: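 FXR-UAS-bla HEK 293T cells carrying a UAS-driven beta-lactamase reporter were plated for 5 h at 37C/5% CO2, then exposed to DMSO-dissolved Tox21 10K compounds for 16 h at 37C. A LiveBLAzer B/G FRET substrate was loaded for 2 h at room temperature before fluorescence reading.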

[19] = biological target: Vitamin D3 receptor (Homo sapiens) (UniProt P11473); assay: qHTS assay to identify small molecule antagonists of the vitamin D receptor (VDR) signaling pathway (AID 743223; active means well fitted inhibition curve with a large enough effect in the signal ratio in the repeat runs, not every such curve was filed as active; the % refers to the signal ratio)
In short: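 Quantitative HTS in VDR-bla reporter cells stimulated with 1alpha,25-dihydroxyvitamin D3, 3 nM final. Compound exposure 16 h, 37C, 5% CO2. Read-out: beta-lactamase FRET substrate fluorescence, 2 h RT.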

[20] = biological target: Peroxisome proliferator-activated receptor gamma (Homo sapiens) (UniProt P37231); assay: qHTS assay to identify small molecule antagonists of the peroxisome proliferator-activated receptor gamma (PPARg) signaling pathway (AID 743191; calls by dose curve; further: series mostly up to about 63 µM; nearly all actives have a fitted effect of over 30% in size)
In short: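 Beta-lactamase reporter under UAS control in HEK293H PPARg-bla cells; compound treatment 17 h at 37C. Read-out: fluorescence intensity after 1 h room-temperature incubation with LiveBLAzer B/G FRET substrate.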
On the % scale 0 is the no-effect control and ±100 the full control effect.

CC(C)COC(=O)COc1ccc(Cl)cc1Cl
inactive: Potency [1] | Potency [2] | outcome [3] | Potency [4] | outcome [5] | outcome [6] | outcome [7] | outcome [8] | outcome [9] | outcome [10] | outcome [11] | outcome [12] | Potency [13] | outcome [14] | outcome [15]

Nc1ccc(/C=C/c2ccc(N)cc2S(=O)(=O)O)c(S(=O)(=O)O)c1
inactive: Potency [1] | Potency [2] | Potency [16] | activity change, negative = cytotoxicity [17] -0.597% [at 0.55 µM] | activation [4] -8.26% [at 0.756 µM] | viability change, negative = cytotoxic [5] -11% [at 0.756 µM] | activity change, negative = cytotoxicity [6] 6.28% [at 0.55 µM] | activation [7] 0.7% [at 0.55 µM] | activity change, negative = cytotoxicity [8] 4.06% [at 0.55 µM] | viability change, negative = cytotoxic [10] -6.12% [at 0.575 µM] | ratio activity, negative = inhibition [11] -1.73% [at 0.575 µM] | viability change, negative = cytotoxic [13] 14.9% [at 0.55 µM] | activation [18] 1.54% [at 0.55 µM] | activity change, negative = cytotoxicity [14] 5.38% [at 0.55 µM] | activation [15] 1.93% [at 0.554 µM] | activity change, negative = inhibition [19] 0.787% [at 0.628 µM]

CCC(CO)CO
inactive: Potency [1] | Potency [2] | outcome [3] | Potency [20] | Potency [4] | outcome [5] | outcome [6] | outcome [7] | outcome [11] | Potency [13] | outcome [14] | outcome [15]

CC(C)c1ccccc1O
inactive: Potency [1] | Potency [2] | Potency [16] | outcome [17] | Potency [4] | outcome [5] | outcome [6] | outcome [7] | outcome [8] | outcome [9] | outcome [10] | outcome [11] | outcome [12] | Potency [13] | outcome [14] | outcome [15] | outcome [19]

CCCCCCCCCCCCCC(=O)OC
inactive: Potency [1] | Potency [16] | outcome [3] | Potency [20] | outcome [17] | Potency [4] | outcome [5] | outcome [6] | outcome [7] | outcome [8] | outcome [9] | outcome [11] | Potency [13] | outcome [14] | outcome [15]

NC(=O)NC(=O)Cc1ccccc1
inactive: Potency [1] | Potency [16] | outcome [3] | Potency [20] | outcome [17] | Potency [4] | outcome [5] | outcome [6] | outcome [7] | outcome [8] | outcome [9] | outcome [10] | outcome [12] | Potency [13] | outcome [18] | outcome [14] | outcome [15] | outcome [19]

COc1cc2c(Nc3ccc(Br)cc3F)ncnc2cc1OCC1CCN(C)CC1
inactive: Potency [1] | Potency [2] | outcome [3] | Potency [20] | outcome [17] | Potency [4] | outcome [5] | outcome [6] | outcome [7] | outcome [8] | outcome [9] | outcome [10] | outcome [11] | outcome [12] | outcome [14]

CCNC(=O)NCCCOc1cccc(CN2CCCCC2)c1
inactive: Potency [1] | Potency [2] | Potency [16] | outcome [3] | Potency [4] | outcome [5] | outcome [6] | outcome [7] | outcome [8] | outcome [9] | outcome [10] | outcome [11] | Potency [13] | outcome [14] | outcome [15]
